Data from PubChem BioAssay AID1159580 (chemical genetic matrix, 2015).
Screen size: about 5,500 compounds; about 2,000 (36%) were called active. Roughly 18% stayed inconclusive and do not appear here. No stated cut-off is given here; in the data, active means normalized growth mostly below about 0.91 (no sharp cut-off); inconclusive means no clear call, values can overlap the other calls; inactive means mostly above about 0.92. The list shows a part of the results.

Assay: chemical genetic growth profiling, strain panel (AID 1159580);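 further: tested at 20 µM; growth read once vehicle control cultures reached saturation at 30 °C; 1 = growth at the plate median or of vehicle wells; lower values mean less growth of the strain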
Conditions: growth OD

Measured: normalized growth

COc1c(O)cc2c(c1O)[C@H]1O[C@H](CO)[C@@H](O)[C@H](O)[C@@H]1OC2=O
inactive: S. cerevisiae deletion strains, locus YKL009W, strain mrt4, hits give low values 1.01 | S. cerevisiae deletion strains, locus YKL068W, hits give low values 1.01 | S. cerevisiae deletion strains, locus YKL085W, strain MDH1 (second series), hits give low values 1 | S. cerevisiae deletion strains, locus YKL085W, strain MDH1, hits give low values 1 | S. cerevisiae deletion strains, locus YKL160W, strain elf1, hits give low values 1.03 | S. cerevisiae deletion strains, locus YKL190W, strain CNB1, hits give low values 0.975 | S. cerevisiae deletion strains, locus YKR001C, strain vps1, hits give low values 1.01 | S. cerevisiae deletion strains, locus YKR026C, strain gcn3, hits give low values 1.01 | S. cerevisiae deletion strains, locus YKR091W, strain srl3, hits give low values 1.02 | S. cerevisiae deletion strains, locus YLL001W, strain dnm1, hits give low values 1.03 | S. cerevisiae deletion strains, locus YLL026W, hits give low values 1.01 | S. cerevisiae deletion strains, locus YLL041C, strain sdh2, hits give low values 1.02 | S. cerevisiae deletion strains, locus YLR027C, strain aat2, hits give low values 1.02 | S. cerevisiae deletion strains, locus YLR039C, strain RIC1, hits give low values 1.04 | S. cerevisiae deletion strains, locus YLR058C, strain SHM2, hits give low values 0.986 | S. cerevisiae deletion strains, locus YLR102C, strain apc9, hits give low values 1 | S. cerevisiae deletion strains, locus YLR113W, strain HOG1, hits give low values 0.985 | S. cerevisiae deletion strains, locus YLR221C, strain rsa3, hits give low values 1.02 | S. cerevisiae deletion strains, locus YLR258W, strain gsy2, hits give low values 1.04 | S. cerevisiae deletion strains, locus YLR262C, strain YPT6 (second series), hits give low values 1.06 | S. cerevisiae deletion strains, locus YLR262C, strain YPT6, hits give low values 1.07 | S. cerevisiae deletion strains, locus YLR268W, strain sec22, hits give low values 1.01 | S. cerevisiae deletion strains, locus YLR320W, strain mms22, hits give low values 1.05 | S. cerevisiae deletion strains, locus YLR330W, strain CHS5, hits give low values 1.01 | S. cerevisiae deletion strains, locus YLR342W, strain FKS1 (second series), hits give low values 0.902 | S. cerevisiae deletion strains, locus YLR342W, strain FKS1, hits give low values 1.02 | S. cerevisiae deletion strains, locus YLR357W, strain rsc2, hits give low values 1.01 | S. cerevisiae deletion strains, locus YLR370C, strain arc18, hits give low values 1.02 | S. cerevisiae deletion strains, locus YLR371W, strain rom2, hits give low values 1.01 | S. cerevisiae deletion strains, locus YLR384C, strain iki3, hits give low values 1.01 | S. cerevisiae deletion strains, locus YLR418C, strain cdc73, hits give low values 1.02 | S. cerevisiae deletion strains, locus YML016C, strain PPZ1, hits give low values 1 | S. cerevisiae deletion strains, locus YML032C, strain rad52, hits give low values 0.999 | S. cerevisiae deletion strains, locus YML120C, strain ndi1, hits give low values 1.03 | S. cerevisiae deletion strains, locus YML124C, strain tub3, hits give low values 1.01 | S. cerevisiae deletion strains, locus YMR058W, strain fet3, hits give low values 1.01 | S. cerevisiae deletion strains, locus YMR078C, strain ctf18, hits give low values 1.01 | S. cerevisiae deletion strains, locus YMR125W, strain sto1, hits give low values 1.02 | S. cerevisiae deletion strains, locus YMR129W, hits give low values 1.02 | S. cerevisiae deletion strains, locus YMR205C, strain PFK2, hits give low values 1.03 | S. cerevisiae deletion strains, locus YMR223W, strain ubp8, hits give low values 0.993 | S. cerevisiae deletion strains, locus YMR231W, strain pep5, hits give low values 1.02 | S. cerevisiae deletion strains, locus YMR263W, strain SAP30, hits give low values 0.993 | S. cerevisiae deletion strains, locus YMR307W, strain GAS1, hits give low values 0.828 | S. cerevisiae deletion strains, locus YNL067W, strain RPL9B, hits give low values 0.97 | S. cerevisiae deletion strains, locus YNL071W, strain lat1, hits give low values 1.03 | S. cerevisiae deletion strains, locus YNL128W, strain TEP1, hits give low values 1.01 | S. cerevisiae deletion strains, locus YNL153C, strain GIM3, hits give low values 0.999 | S. cerevisiae deletion strains, locus YNL183C, strain NPR1, hits give low values 0.933 | S. cerevisiae deletion strains, locus YNL209W, strain ssb2, hits give low values 1.02 | S. cerevisiae deletion strains, locus YNL233W, strain BNI4, hits give low values 0.939 | S. cerevisiae deletion strains, locus YNL248C, strain rpa49, hits give low values 1.01 | S. cerevisiae deletion strains, locus YNL250W, strain rad50, hits give low values 1.02 | S. cerevisiae deletion strains, locus YNL271C, strain bni1, hits give low values 1.02 | S. cerevisiae deletion strains, locus YNL298W, strain CLA4, hits give low values 1.02 | S. cerevisiae deletion strains, locus YNL307C, strain MCK1, hits give low values 1.01 | S. cerevisiae deletion strains, locus YNL322C, strain KRE1 (second series), hits give low values 1.02 | S. cerevisiae deletion strains, locus YNR049C, strain mso1, hits give low values 1.02 | S. cerevisiae deletion strains, locus YNR052C, strain pop2, hits give low values 0.998 | S. cerevisiae deletion strains, locus YOL006C, strain TOP1, hits give low values 0.973 | S. cerevisiae deletion strains, locus YOL012C, strain htz1 0.964 | S. cerevisiae deletion strains, locus YOL147C, strain pex11, hits give low values 1 | S. cerevisiae deletion strains, locus YOR001W, strain rrp6, hits give low values 1.01 | S. cerevisiae deletion strains, locus YOR061W, strain CKA2, hits give low values 0.995 | S. cerevisiae deletion strains, locus YOR069W, strain VPS5, hits give low values 0.985 | S. cerevisiae deletion strains, locus YOR070C, strain gyp1, hits give low values 1.01 | S. cerevisiae deletion strains, locus YOR080W, strain dia2, hits give low values 1.02 | S. cerevisiae deletion strains, locus YOR083W, strain WHI5, hits give low values 1.03 | S. cerevisiae deletion strains, locus YOR106W, strain vam3, hits give low values 1.02 | S. cerevisiae deletion strains, locus YOR136W, strain idh2, hits give low values 1.02 | S. cerevisiae deletion strains, locus YOR144C, strain elg1, hits give low values 1.01 | S. cerevisiae deletion strains, locus YOR184W, strain ser1, hits give low values 1.02 | S. cerevisiae deletion strains, locus YOR231W, strain MKK1, hits give low values 0.961 | S. cerevisiae deletion strains, locus YOR265W, strain rbl2, hits give low values 1.02 | S. cerevisiae deletion strains, locus YOR270C, strain vph1, hits give low values 1.06 | S. cerevisiae deletion strains, locus YOR290C, strain snf2, hits give low values 0.992 | S. cerevisiae deletion strains, locus YOR316C, strain cot1, hits give low values 1.01 | S. cerevisiae deletion strains, locus YPL051W, strain arl3, hits give low values 1.01 | S. cerevisiae deletion strains, locus YPL055C, strain LGE1, hits give low values 0.967 | S. cerevisiae deletion strains, locus YPL078C, strain atp4, hits give low values 1.03 | S. cerevisiae deletion strains, locus YPL106C, strain sse1, hits give low values 1.02 | S. cerevisiae deletion strains, locus YPL240C, strain hsp82, hits give low values 1.02 | S. cerevisiae deletion strains, locus YPL241C, strain CIN2, hits give low values 0.991 | S. cerevisiae deletion strains, locus YPL256C, strain CLN2, hits give low values 0.935 | S. cerevisiae deletion strains, locus YPR119W, strain clb2, hits give low values 1.01 | S. cerevisiae deletion strains, locus YPR141C, strain kar3, hits give low values 1.01 | S. cerevisiae deletion strains, locus YPR163C, strain tif3, hits give low values 1 | S. cerevisiae deletion strains, locus YPR167C, strain met16, hits give low values 1.02 | S. cerevisiae deletion strains, strain wtn01, hits give low values 1.01 | S. cerevisiae strains, strain wild type, hits give low values 0.957
